The campaign covered roughly 220,000 compounds. About 910 (0.41%) were called active. For the sample, actives were picked, then their nearest neighbours and some compounds at random. Potency and affinity values are given separately. Unmarked numbers belong to inactive results.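 Rule for the calls: active = primary inhibition above the hit cutoff, then over 50% inhibition at one or more dose response concentrations (cut at about 23% in these data, passing the limit was not always enough); inconclusive = conflicting primary data, or primary hits not chosen for dose response; inactive = low primary inhibition, or under 50% at every dose.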
Each compound was assayed against Aminopeptidase N (Plasmodium falciparum (isolate 3D7)) (UniProt O96935) (assay: P. falciparum M1AAP inhibitors, biochemical, fluorogenic H-Leu-NHMec substrate, 1536-well (AID 1445;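 note: plate controls were DMSO full reaction for no effect and no enzyme background for full effect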)). Details: recombinant M1AAP, H-Leu-NHMec fluorogenic kinetic assay; at 30 µM, hits give high values unless noted.
Chain of Aminopeptidase N (Plasmodium falciparum (isolate 3D7)) (O96935 whole entry, looked up): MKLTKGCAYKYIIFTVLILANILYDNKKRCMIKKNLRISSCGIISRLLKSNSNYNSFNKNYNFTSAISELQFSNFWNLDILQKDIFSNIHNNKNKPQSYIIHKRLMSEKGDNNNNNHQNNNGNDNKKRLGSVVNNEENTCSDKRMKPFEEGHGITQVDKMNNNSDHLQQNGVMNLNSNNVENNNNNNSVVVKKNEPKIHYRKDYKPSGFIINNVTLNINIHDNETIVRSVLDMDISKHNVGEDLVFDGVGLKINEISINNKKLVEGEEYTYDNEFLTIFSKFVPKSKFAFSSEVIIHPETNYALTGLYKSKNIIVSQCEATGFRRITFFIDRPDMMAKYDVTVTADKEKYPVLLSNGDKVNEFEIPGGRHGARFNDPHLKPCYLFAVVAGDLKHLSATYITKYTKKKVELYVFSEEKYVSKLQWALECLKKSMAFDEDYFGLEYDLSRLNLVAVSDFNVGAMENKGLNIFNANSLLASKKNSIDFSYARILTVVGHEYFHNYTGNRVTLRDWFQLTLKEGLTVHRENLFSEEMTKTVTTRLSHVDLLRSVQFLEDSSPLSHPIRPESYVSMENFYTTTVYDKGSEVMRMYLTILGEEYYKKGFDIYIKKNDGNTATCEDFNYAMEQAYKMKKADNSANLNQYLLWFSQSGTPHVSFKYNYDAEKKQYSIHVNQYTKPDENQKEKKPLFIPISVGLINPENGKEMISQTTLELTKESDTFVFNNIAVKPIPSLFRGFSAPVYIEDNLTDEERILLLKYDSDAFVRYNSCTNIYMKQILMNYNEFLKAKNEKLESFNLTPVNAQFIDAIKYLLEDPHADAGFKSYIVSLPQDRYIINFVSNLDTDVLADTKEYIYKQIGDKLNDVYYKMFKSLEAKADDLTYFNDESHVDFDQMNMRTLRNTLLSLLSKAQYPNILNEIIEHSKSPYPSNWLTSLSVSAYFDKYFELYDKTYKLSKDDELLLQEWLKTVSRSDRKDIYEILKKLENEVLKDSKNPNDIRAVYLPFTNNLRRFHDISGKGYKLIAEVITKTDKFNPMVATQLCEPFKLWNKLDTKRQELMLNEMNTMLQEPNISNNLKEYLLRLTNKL

Row | Compound | inhibition
1 | COC(=O)Nc1ccc(S(=O)(=O)N2CCCC(C(=O)Nc3cccnc3)C2)cc1 (stereo not given) | -1.96%
2 | CCCCN(CC)C(=O)c1cc2cc3ccc(OC)cc3nc2o1 | 13.7%
3 | CCOC(=O)c1ccc(NC(=O)CNS(=O)(=O)c2ccccc2)cc1 | 2.05%
4 | O=C(c1ccco1)N1CCN(C(c2ccccc2Cl)c2nnnn2Cc2cccs2)CC1 (stereo not given) | 1.56%
5 | COc1ccc(Br)cc1/C=N/NC(=O)C(c1ccncc1)N1CCOCC1 (stereo not given) | -2.26%
6 | CCN(CC)S(=O)(=O)c1ccc(-c2nnc(SC)o2)cc1 | -2.39%
7 | Cc1cccc(N(Cc2cc3ccccc3[nH]c2=O)C(=O)c2cccs2)c1 | 0.39%
8 | O=[n+]1c2c(n([O-])c3ccccc31)CCC2 | 26.1% (active)
9 | FC(F)(F)c1nc2ccccc2[nH]1 | -1.24%
10 | CS(=O)(=O)c1ccc(Cl)c(NC(=O)COC(=O)c2cccc(C#N)c2)c1 | 6.76%
11 | Cn1c(-c2ccc[nH]c2=O)nc2cc(Cl)ccc21 | 3.43%
12 | CCOc1cccc2cc(C(=O)Nc3ccccc3-c3ccccc3)c(=O)oc12 | 1.66%
13 | Cc1noc(NC(=O)c2cccc(C(F)(F)F)c2)c1Cl | 1.44%
14 | COc1ccc(-c2ccc(N(C)C)cc2)cc1[C@H]1[C@H]2C=CC[C@@H](C)[C@@H]2C(=O)N1Cc1ccccc1 | 0.52%
15 | Cc1ccc(-c2cc(C(=O)O)n[nH]2)o1 | 5.31%
16 | CN(C)C1=NC(=O)/C(=C\c2ccccc2)S1 | 3.5%
17 | CC1=NN(c2nc(-c3ccc(C)cc3)cs2)C(=O)C1N=Nc1ccc2ccccc2c1 (stereo not given) | -4.56%
18 | N#C/C(=C\c1ccccc1OCc1ccc(C(=O)O)cc1)c1ccccc1 | -6.55%
19 | O=[N+]([O-])c1ccc(Oc2c(F)c(F)nc(N3CCCC3)c2F)cc1 | 1.61%
20 | COc1ccc(/C=N/N2C(=O)CSC2=S)cc1 | 10.4%

Row | Compound | inhibition
21 | Cc1cc(C)cc(OCC(=O)N(Cc2cccs2)C2CCS(=O)(=O)C2)c1 (stereo not given) | 2.35%
22 | CS(=O)(=O)N(CC(=O)NCc1ccccc1Cl)C1CCCCC1 | -3.91%
23 | CN(C(=O)c1ccccc1)C1(C)CCS(=O)(=O)C1 (stereo not given) | -2.77%
24 | O=C(N/N=C/c1cc(Cl)ccc1O)c1ccc(Br)cc1 | 22.2%
25 | O=S(=O)(Nc1ccc(O)c(Sc2nc3ccccc3s2)c1)c1ccc(Cl)cc1 | 0.11%
26 | O=S(=O)(Nc1ccc2c(c1)OCCO2)c1cccs1 | -2.25%
27 | c1ccc(NC2=Nc3cccc4cccc2c34)cc1 | 1.68%
28 | O=C(Cn1cnc([N+](=O)[O-])n1)N/N=C/c1ccccc1O | 0.91%
29 | COC(=O)c1ccc(-c2ccc(/C=N/N3C(=O)C4C5C=CC(C6CC56)C4C3=O)o2)cc1 (stereo not given) | 4.36%
30 | CCN(CC(=O)Nc1ccccc1OC)C(=O)COc1ccc2ccccc2c1 | 5.71%
31 | O=C(O)c1ccccc1-c1ccc(/C=C/c2cc(C(F)(F)F)[nH]c(=O)n2)o1 | 15.6%
32 | Cc1ccc2nc(NC(=O)CSc3nncc(=O)n3N)sc2c1 | -3.78%
33 | Cc1cc(C)n2nc(N)c(N=Nc3ccc4c(c3)OCO4)c2n1 | -0.91%
34 | S=c1nc(-c2csc3c2CCCC3)[nH][nH]1 | -7.04%
35 | CC1(C)CC(=O)C(C=NCCN2CCN(C(=O)c3ccc(Br)cc3)CC2)=C(O)C1 | 2.26%
36 | Cc1cccc(C(=O)Oc2ccc(/C=N/NC(=O)c3ccccc3O)cc2)c1 | 3.44%
37 | O=[N+]([O-])c1ccc2c(c1)oc1ccccc12 | -3.55%
38 | COc1cc(C(=O)NCc2cn3ccccc3n2)cc(OC)c1OC | 9.74%
39 | O=C1CN2C(=Nc3ccc(Cl)cc3C2c2ccccc2)CN1 (stereo not given) | 27.9% (active)
40 | O=C(Nc1ccc(Cl)cc1)c1ccc(-n2cccn2)c([N+](=O)[O-])c1 | 0.77%

Row | Compound | inhibition
41 | COc1cccc(C(=O)OCC(=O)c2c[nH]c3ccccc23)c1O | 6.87%
42 | O=C(Nc1nc2ccccc2[nH]1)c1ccc(Br)o1 | 0.56%
43 | CN(C)S(=O)(=O)c1ccc(C(=O)OCCn2cnc3c2c(=O)n(C)c(=O)n3C)cc1 | -2.31%
44 | COc1cc(/C=C2\SC(=Nc3ccccc3)N(CCc3c[nH]c4ccccc34)C2=O)ccc1OC(C)C(=O)O (stereo not given) | 16.3%
45 | CC1(C)OC2OC(C(=O)N/N=C/c3ccccc3F)C3OC(C)(C)OC3C2O1 (stereo not given) | -0.42%
46 | CCCCOc1ccc(C(=O)O)cc1 | 9.1%
47 | O=C1Nc2ccccc2C1=Nc1ccc(S(=O)(=O)Nc2nccs2)cc1 | 9.76%
48 | CCCOC(=O)c1c(-c2ccc(C)cc2C)csc1NC(=O)C1C2CCC(O2)C1C(=O)O (stereo not given) | -4.77%
49 | CCn1c(O)c(/C=N/N=C2CCCCC2)c2cc(C3=NNC(=O)CC3)ccc21 | 4.81%
50 | CCc1cc(=O)oc2cc(C)cc(OCc3nn[nH]n3)c12 | 9.2%
51 | CCn1cnc2c1c(=O)n(CC(=O)Nc1cc(C)on1)c(=O)n2Cc1ccccc1 | -3%
52 | Cc1ccc(-n2c(SCc3cn4ccsc4n3)nc3ccccc3c2=O)cc1 | 25.9% (active)
53 | COc1cc(/C=C2/C(=N)N3C=CSC3=NC2=O)ccc1OCCCOc1cc(C)ccc1C | -5.49%
54 | COc1ccc(S(=O)(=O)N2CCC(C(=O)Nc3ccc4c(c3)OCCO4)CC2)cc1OC | 1.25%
55 | O=S(=O)(Nc1ccncc1Cl)c1cc(Cl)ccc1Cl | 4.72%
56 | CCN(CC)CCCOC(=O)c1ccc(OC)cc1O | 1.55%
57 | CC(=O)c1ccc(NC(=S)NC(NC(=O)c2ccco2)C(Cl)(Cl)Cl)cc1 (stereo not given) | 11.3%
58 | CCCCNC(=O)CSc1nc2ccsc2c(=O)n1CCCC(=O)NCCc1ccc(S(N)(=O)=O)cc1 | 4.74%
59 | Cc1ccc(C)c(-n2c(SCC(=O)NC(C(=O)O)C(C)C)nnc2-c2cccc(Cl)c2)c1 (stereo not given) | 0.37%
60 | COc1ccc(CNC(=O)C2CCN(S(=O)(=O)c3cccc4cccnc34)CC2)cc1 | 11.4%

— PubChem BioAssay AID1445 (SRMLSC, 2008)
